Test results published in PubChem BioAssay AID588591 (National Center for Advancing Translational Sciences (NCATS), 2011).
Hit rate of the full screen: of about 390,000 compounds, about 4,700 (1.2%) were called active. About 4% were inconclusive and are not listed. Calls follow the shape of the dose curve; as a rule, active = well fitted inhibition curve with a large enough effect; inconclusive = small, poorly fitted or top-dose-only effect, or another doubt; inactive = no such curve, though single readings can be large or run the other way. Shown is part of a subset that was picked to be rich in actives. Where a call stands in place of a potency, no number is given.
Potency is read from the fitted curve at half-maximal effect.

The compounds below were run against DNA polymerase eta (Homo sapiens) (UniProt Q9Y253) (assay: qHTS for Inhibitors of Polymerase Eta). Conditions: recombinant Pol eta, fluorescent DNA replication assay; series mostly up to 114 µM.
Chain of DNA polymerase eta (Homo sapiens) (Q9Y253 whole entry, looked up): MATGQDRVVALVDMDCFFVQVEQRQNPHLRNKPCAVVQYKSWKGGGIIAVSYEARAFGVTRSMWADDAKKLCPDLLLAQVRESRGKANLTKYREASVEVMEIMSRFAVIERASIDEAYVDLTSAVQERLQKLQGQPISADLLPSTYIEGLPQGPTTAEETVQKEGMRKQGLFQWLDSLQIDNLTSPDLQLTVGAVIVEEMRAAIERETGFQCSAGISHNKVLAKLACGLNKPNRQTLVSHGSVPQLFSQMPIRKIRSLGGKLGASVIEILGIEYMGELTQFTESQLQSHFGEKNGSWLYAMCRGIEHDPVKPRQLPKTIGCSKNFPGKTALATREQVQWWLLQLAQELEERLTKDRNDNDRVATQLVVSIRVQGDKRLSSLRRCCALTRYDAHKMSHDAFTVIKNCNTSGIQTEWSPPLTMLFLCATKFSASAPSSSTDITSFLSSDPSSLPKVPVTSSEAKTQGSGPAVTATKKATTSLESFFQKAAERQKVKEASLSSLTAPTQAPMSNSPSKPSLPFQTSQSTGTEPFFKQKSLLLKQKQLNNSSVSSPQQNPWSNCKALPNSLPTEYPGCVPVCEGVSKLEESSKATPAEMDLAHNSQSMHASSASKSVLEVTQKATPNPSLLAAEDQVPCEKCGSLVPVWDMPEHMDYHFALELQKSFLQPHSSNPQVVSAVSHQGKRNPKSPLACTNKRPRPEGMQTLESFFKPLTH
How it was run: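 Pol eta (10 nM) was preincubated with compounds for 15 min at room temperature, after which fluorescent replication substrate (50 nM final) was added to start the reaction. Fluorescence was read kinetically at 0 and 10 min.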
`O=C(CSc1nc(=O)[nH]c2c1CCCC2)Nc1cc(C(F)(F)F)ccc1Cl` was tested, and the Potency was “inactive”.
For `CC(=O)N1CCCc2cc(S(=O)(=O)N3CCC(C(=O)NCc4ccc(C)cc4)CC3)ccc21`, the Potency was “inactive”.
`CCOC(=O)c1c(C)[nH]c(C)c1S(=O)(=O)N1CCCC(C(=O)NCc2ccccc2Cl)C1` (stereo unspecified) was tested, and the Potency was “inactive”.
`Cc1c(C(=O)N(C)C)sc2c1c(=O)n(-c1ccc(F)cc1)c(=O)n2CC(=O)N(C)c1ccccc1` was tested, and the Potency was “inactive”.
With `Cc1ccccc1CSc1nnc(-c2ccccc2)c(=O)[nH]1` the Potency was “inactive”.
For `Oc1ccc(Cn2cc[nH]c2=S)cc1`, the Potency was “inactive”.
`CN(Cc1ccco1)S(=O)(=O)c1nnc(NC(=O)c2ccccc2)s1` was tested, and the Potency was “inactive”.
For `C#CCOCCOCCOCCNc1nc(N2CCN(C(=O)[C@H](CCC(=O)O)n3cc(C(N)CO)nn3)CC2)nc(N2CCN(C(=O)[C@H](Cc3ccc(O)cc3)n3cc(C(N)[C@H](C)CC)nn3)CC2)n1` (stereo partly specified), the Potency was “inactive”.
For `CC(=O)c1ccc(N2CCN(c3nc4c(S(=O)(=O)c5ccccc5)nnn4c4ccc(Cl)cc34)CC2)cc1`, the Potency was “inactive”.
With `CC(=O)c1ccc(NC(=O)COc2ccccc2-c2nc(-c3ccccc3)no2)cc1` the Potency was “inactive”.
`CCN(CC)CCCC(C)n1c2nc(=O)[nH]c(=O)c-2nc2cc(Cl)ccc21` (stereo unspecified) was tested, and the Potency was 31.6 µM (active).
In the case of `COc1cc(-c2noc(-c3ccc(N4CCCC4)c([N+](=O)[O-])c3)n2)cc(OC)c1OC`, the Potency is reported as “inactive”.
In the case of `CC(=O)Nc1ccc(NC(=O)c2cc3sccc3n2Cc2ccc(F)cc2)cc1`, the Potency is reported as “inactive”.
For `Cc1ccc(S(=O)(=O)n2nc(C)c(S(=O)(=O)N3CCCCCC3)c2C)cc1`, the Potency was “inactive”.
For `Cc1cc(C(=O)Nc2cccc(C(F)(F)F)c2)c2c(C)nn(-c3cccc(F)c3)c2n1`, the Potency was “inactive”.
With `CCOc1ccc(NC(=O)C(=O)NCCc2csc3nc(-c4ccccc4F)nn23)cc1` the Potency was “inactive”.
For `c1ccc(CSc2nnc(-c3ccco3)c(-c3ccco3)n2)cc1`, the Potency was 22.4 µM (active).
In the case of `N=C1C(c2nc3ccccc3s2)=C(O)CN1NC(=O)c1ccc([N+](=O)[O-])cc1`, the Potency is reported as 50.1 µM (active).
`O=C(CCc1nnc2ccc(NCc3ccco3)nn12)Nc1cc(F)ccc1F` was tested, and the Potency was 50.1 µM (active).
In the case of `CN1CCOC1c1ccc(C2OCCN2C)cc1` (stereo unspecified), the Potency is reported as 20 µM (active).
For `Cc1ccc(N2CC(NC(=O)Cc3cccs3)CC2=O)cc1` (stereo unspecified), the Potency was “inactive”.
`Cc1csc(SCC(=O)Nc2sccc2C#N)n1` was tested, and the Potency was 79.4 µM (active).
With `Cc1ccc(CN(C(=O)c2ccccc2[N+](=O)[O-])c2ccccn2)cc1` the Potency was “inactive”.
In the case of `O=C(CSc1ccc(/C=N/NC(=O)c2cccc(F)c2)o1)Nc1ccccc1`, the Potency is reported as “inactive”.
`COc1cc(Nc2nc(-c3ccc(OC)c(OC)c3)nc3ccccc23)cc(OC)c1` was tested, and the Potency was “inactive”.
With `C=CCNC(=S)N1CCN(CCN=Cc2c(C)[nH]n(-c3ccc([N+](=O)[O-])cc3)c2=O)CC1` the Potency was “inactive”.
For `O=C(Nc1nnc(S(=O)(=O)N2CCOCC2)s1)c1cccc(Br)c1`, the Potency was “inactive”.
For `O=C(CSc1ncc(-c2ccccc2)[nH]1)Nc1ccc(F)cc1F`, the Potency was “inactive”.
In the case of `CCOC(=O)c1cc2c(=O)n3ccccc3nc2n(Cc2ccco2)c1=NC(=O)c1ccc(F)cc1`, the Potency is reported as “inactive”.
With `CC(Oc1ccccc1)C(=O)NN1Cc2ccccc2C1=N` (stereo unspecified) the Potency was “inactive”.
For `CCOc1ccc(-n2nc3ccc(NC(=O)c4ccc(OC)c(Cl)c4)cc3n2)cc1`, the Potency was “inactive”.
`CC(=O)Nc1cc(C(=O)NCc2ccc(F)cc2)ccc1Sc1ccc(F)cc1` was tested, and the Potency was “inactive”.
With `CCOC(=O)Cc1csc(NC(=O)COc2ccc3c(C)cc(=O)oc3c2)n1` the Potency was 31.6 µM (active).
`C=C(C)C(=O)O[C@H]1C/C(C)=C\C(=O)/C=C(\C)[C@H](O)[C@@H]2OC(=O)C(=C)[C@@H]21` was tested, and the Potency was 20 µM (active).
`Cc1ccc(S(=O)(=O)c2c(Nc3cccc(Cl)c3)sc(C(=O)c3ccc4c(c3)OCO4)c2N)cc1` was tested, and the Potency was “inactive”.
With `Clc1ccccc1CSc1nnc(-c2ccco2)c(-c2ccco2)n1` the Potency was 25.1 µM (active).
In the case of `COc1ccc(-c2nc3c4ccccc4n(CC(=O)Nc4ccc(C(C)=O)cc4)c(=O)n3n2)cc1`, the Potency is reported as “inactive”.
For `O=C(COC(=O)c1ccccc1C(=O)N1CCN(c2ccccc2)CC1)NCc1ccccc1`, the Potency was “inactive”.
`COc1cc(NS(=O)(=O)c2ccc3c(c2)OCC(C(=O)N2CCCC2)O3)cc(OC)c1` (stereo unspecified) was tested, and the Potency was “inactive”.
With `COCCCNc1nc2c(-c3cccc(C)c3)nnn2c2ccc(Cl)cc12` the Potency was 25.1 µM (active).
For `O=C(NC1=CC(=O)c2ccccc2C1=O)c1ccccc1`, the Potency was 89.1 µM (active).
In the case of `CCN(CC)CCOc1ccc2c(c1)C(=NNC(=O)c1ccccn1)c1cc(OCCN(CC)CC)ccc1-2`, the Potency is reported as 22.4 µM (active).
With `O=C(CN1C(=O)c2cccc3cccc1c23)Nc1ccccc1` the Potency was 50.1 µM (active).
In the case of `Cc1cccc(NC(=O)CSc2nc(-c3ccco3)cc(C(F)(F)F)n2)c1C`, the Potency is reported as “inactive”.
`CC1CCCN(c2nc3c(S(=O)(=O)c4ccc(C(C)C)cc4)nnn3c3ccsc23)C1` (stereo unspecified) was tested, and the Potency was “inactive”.
In the case of `CC(C)(C)n1c(=O)[nH]c2c(c1=O)CCC2`, the Potency is reported as “inactive”.
In the case of `COC(=O)c1ccccc1NC(=O)c1cc(-c2ccccc2O)no1`, the Potency is reported as “inactive”.
`O=C(NCCCO)C(=O)Nc1c2c(nn1-c1ccc(F)cc1)CSC2` was tested, and the Potency was “inactive”.
`CC(=O)c1ccc(NC(=O)c2nc(-c3ccc(C)cc3)n3c2CCCCC3)cc1` was tested, and the Potency was “inactive”.
`COc1cccc(NC(=O)CN2C(=O)c3ccccc3Sc3ncccc32)c1` was tested, and the Potency was “inactive”.
For `CCC1=Nc2cc(C(=O)NCCCOC(C)C)ccc2Sc2ccc(C)cc21`, the Potency was “inactive”.
In the case of `Cc1ccc2oc3c(c(=O)c2c1)C(c1ccc([N+](=O)[O-])cc1)N(CCCN1CCOCC1)C3=O` (stereo unspecified), the Potency is reported as “inactive”.
`Cc1nn(-c2nc(-c3ccccc3)cc(C(F)(F)F)n2)c(C)c1Cl` was tested, and the Potency was “inactive”.
In the case of `Cc1ccc(-c2nn(CCC(=O)Nc3ccc(OC(F)(F)F)cc3)c(=O)c3ccccc23)cc1`, the Potency is reported as “inactive”.
`O=C(CCC(=O)N1CC2CCCN2c2ccccc21)NCc1ccccc1Cl` (stereo unspecified) was tested, and the Potency was “inactive”.
In the case of `C=CCSc1nnc(N2C(=O)C(O)=C(C(=O)c3ccco3)C2c2ccc(F)cc2)s1` (stereo unspecified), the Potency is reported as “inactive”.
`CN1CCN(C(=O)Cn2c(C(F)(F)F)nc3ccccc32)CC1` was tested, and the Potency was “inactive”.
For `Cc1cc(-c2n[nH]c(=S)n2-c2ccc(C)c(C)c2)no1`, the Potency was “inactive”.
In the case of `CCc1nnc(NC(=O)Cc2cccs2)s1`, the Potency is reported as 35.5 µM (active).
With `COc1ccc(NC(=O)CSc2nc(NS(=O)(=O)c3ccc(C)cc3)cc(=O)[nH]2)cc1` the Potency was “inactive”.
`CC(C)CCNC(=O)CSc1nc2ccccc2nc1Cc1ccc(Cl)cc1` was tested, and the Potency was “inactive”.
